# Experimental data as given in PubChem BioAssay (NCATS).
# Results filed as inconclusive are left out. A number with no mark means an inactive call. The source made the active and inactive calls. Unless noted, the call rests on the fitted dose curve.
# Assay: Cell Viability - Hek293 (AID 427;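 active means compounds whose dose-response curve shows a full or clear partial loss of cell viability, called from curve shape rather than a numeric limit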;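 further: cells exposed to compound for 40 hours at 37 °C before reading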)
# Details: qHTS
# Outline: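 qHTS, human embryonic kidney (adenovirus-transformed) cells; 40 hr cpd, 37 °C; CellTiter-Glo ATP luminescence. Norm: DMSO = 0, 100 uM tamoxifen = 100% inhibition. Hill-fit AC50.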
# Potency means the concentration at half of the fitted maximal effect.
row,SMILES,Potency
1,Oc1ccc2cc(SSc3ccc4cc(O)ccc4c3)ccc2c1,46.2 µM (active)
2,Nc1ccc2cc3ccccc3cc2c1,> 92 µM
3,CN(C)c1ccc(C2(c3ccc(N(C)C)cc3)OC(=O)c3cc(N(C)C)ccc32)cc1,> 92 µM
4,Cc1cc(Nc2ccc(O)cc2)ccc1N,52.8 µM (active)
5,Cc1cc(O)c(C(C)(C)C)cc1Sc1cc(C(C)(C)C)c(O)cc1C,33.7 µM (active)
6,C=C(C)c1ccccc1,> 92 µM
7,O=C1OC2(c3cc(Br)c(O)c(Br)c3Oc3c2cc(Br)c(O)c3Br)c2c(Cl)c(Cl)c(Cl)c(Cl)c21,> 92 µM
8,c1cc(OCC2CO2)cc(OCC2CO2)c1 (centres undefined),32.9 µM (active)
9,ClC1=C(Cl)C(Cl)(Cl)C(Cl)=C1Cl,> 92 µM
10,C=CC(=O)OCCOCCOC(=O)C=C,27 µM (active)
11,CNc1ccc(O)cc1,40.8 µM (active)
12,CC(=O)Nc1ccc(C(=O)CCl)cc1,37.9 µM (active)
13,CCC(C)Nc1ccc(NC(C)CC)cc1 (centres undefined),19.3 µM (active)
14,O=C=Nc1ccc(Cc2ccc(N=C=O)cc2)cc1,> 92 µM
15,c1ccc2c(c1)ccc1cc3c(ccc4ccccc43)cc12,> 92 µM
16,c1ccc2c(c1)-c1cccc3c1c-2cc1ccccc13,> 92 µM
17,O=[N+]([O-])c1cc([N+](=O)[O-])c2ccc(S(=O)(=O)O)cc2c1O,> 92 µM
18,O=Cc1ccc(Cl)c(Cl)c1,> 92 µM

# Assay: Cell Viability - HepG2 (AID 433);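 further: cells exposed to compound for 40 hours; potency for ATP loss meaning cytotoxicity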
# Details: qHTS
# Outline: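 Cytotoxicity read as ATP loss (CellTiter-Glo luminescence) after 40 hr compound exposure of HepG2, 1500 cells/well, 37 °C. AC50 by Hill equation; 0% set by DMSO, 100% inhibition by 100 uM tamoxifen.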
row,SMILES,Potency
1,Oc1ccc2cc(SSc3ccc4cc(O)ccc4c3)ccc2c1,> 92 µM
2,Nc1ccc2cc3ccccc3cc2c1,> 92 µM
3,CN(C)c1ccc(C2(c3ccc(N(C)C)cc3)OC(=O)c3cc(N(C)C)ccc32)cc1,> 92 µM
4,CO[C@H]1/C=C/O[C@@]2(C)Oc3c(C)c(O)c4c(O)c(c5c(c4c3C2=O)NC2(CCN(CC(C)C)CC2)N=5)=NC(=O)/C(C)=C\C=C\[C@H](C)[C@H](O)[C@@H](C)[C@@H](O)[C@@H](C)[C@H](OC(C)=O)[C@@H]1C,> 92 µM
5,Cc1cc(O)c(C(C)(C)C)cc1Sc1cc(C(C)(C)C)c(O)cc1C,32.3 µM (active)
6,C=C(C)c1ccccc1,> 92 µM
7,ClC1=C(Cl)C(Cl)(Cl)C(Cl)=C1Cl,22.6 µM (active)
8,C/C=C1\C(=O)C[C@H]2[C@@H]3CCC4=CC(=O)CC[C@]4(C)[C@H]3CC[C@]12C,> 92 µM
9,CNc1ccc(O)cc1,59.6 µM (active)
10,CC(=O)Nc1ccc(C(=O)CCl)cc1,40.3 µM (active)
11,CCC(C)Nc1ccc(NC(C)CC)cc1 (centres undefined),13.5 µM (active)
12,O=C=Nc1ccc(Cc2ccc(N=C=O)cc2)cc1,> 92 µM
13,c1ccc2c(c1)ccc1cc3c(ccc4ccccc43)cc12,> 92 µM
14,CC/C(=C(\c1ccccc1)c1ccc(OCCN(C)C)cc1)c1ccc(O)cc1,29.4 µM (active)
15,c1ccc2c(c1)-c1cccc3c1c-2cc1ccccc13,> 92 µM
16,O=[N+]([O-])c1cc([N+](=O)[O-])c2ccc(S(=O)(=O)O)cc2c1O,> 92 µM
17,O=Cc1ccc(Cl)c(Cl)c1,> 92 µM

# Assay: Cell Viability - MRC5 (AID 434);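 further: cells exposed to compound for 40 hours at 37 °C; potency reflects cytotoxicity seen as loss of intracellular ATP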
# Details: MRC5 lung fibroblast viability, qHTS
# Outline: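 AC50 values come from Hill-equation fits of intracellular ATP loss, measured by CellTiter-Glo luminescence. Normal lung fibroblasts (MRC5) had 40 hr compound treatment at 37 C, normalized between DMSO and 100 uM tamoxifen.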
row,SMILES,Potency
1,Oc1ccc2cc(SSc3ccc4cc(O)ccc4c3)ccc2c1,38.3 µM (active)
2,Nc1ccc2cc3ccccc3cc2c1,> 92 µM
3,CN(C)c1ccc(C2(c3ccc(N(C)C)cc3)OC(=O)c3cc(N(C)C)ccc32)cc1,> 92 µM
4,Cc1cc(Nc2ccc(O)cc2)ccc1N,> 92 µM
5,CO[C@H]1/C=C/O[C@@]2(C)Oc3c(C)c(O)c4c(O)c(c5c(c4c3C2=O)NC2(CCN(CC(C)C)CC2)N=5)=NC(=O)/C(C)=C\C=C\[C@H](C)[C@H](O)[C@@H](C)[C@@H](O)[C@@H](C)[C@H](OC(C)=O)[C@@H]1C,> 92 µM
6,Cc1cc(O)c(C(C)(C)C)cc1Sc1cc(C(C)(C)C)c(O)cc1C,40.2 µM (active)
7,C=C(C)c1ccccc1,> 92 µM
8,Cc1ccc(S(=O)(=O)Oc2ccc(N=Nc3ccc(-c4ccc(N=Nc5c(O)ccc6cc(S(=O)(=O)O)cc(S(=O)(=O)O)c56)c(C)c4)cc3C)cc2)cc1,> 92 µM
9,O=C1OC2(c3cc(Br)c(O)c(Br)c3Oc3c2cc(Br)c(O)c3Br)c2c(Cl)c(Cl)c(Cl)c(Cl)c21,> 92 µM
10,c1cc(OCC2CO2)cc(OCC2CO2)c1 (centres undefined),34.7 µM (active)
11,ClC1=C(Cl)C(Cl)(Cl)C(Cl)=C1Cl,> 92 µM
12,C/C=C1\C(=O)C[C@H]2[C@@H]3CCC4=CC(=O)CC[C@]4(C)[C@H]3CC[C@]12C,> 92 µM
13,CCC(C)Nc1ccc(NC(C)CC)cc1 (centres undefined),20.7 µM (active)
14,O=C=Nc1ccc(Cc2ccc(N=C=O)cc2)cc1,> 92 µM
15,c1ccc2c(c1)ccc1cc3c(ccc4ccccc43)cc12,> 92 µM
16,CC/C(=C(\c1ccccc1)c1ccc(OCCN(C)C)cc1)c1ccc(O)cc1,43.3 µM (active)
17,c1ccc2c(c1)-c1cccc3c1c-2cc1ccccc13,> 92 µM
18,O=[N+]([O-])c1cc([N+](=O)[O-])c2ccc(S(=O)(=O)O)cc2c1O,> 92 µM
19,O=Cc1ccc(Cl)c(Cl)c1,> 92 µM
